Measured values: PubChem BioAssay AID1159580 (chemical genetic matrix, 2015)
“And” between values parts separate entries of the source, which are not always exact repeats. Identical values can stand only once. Out of some 5,500 compounds screened, about 2,000 (36%) were called active. Not shown: some 18% with an inconclusive outcome. No stated cut-off is given here; in the data, active means normalized growth mostly below about 0.91 (no sharp cut-off); inconclusive means no clear call, values can overlap the other calls; inactive means mostly above about 0.92. The list shows a part of the results.

Test: chemical genetic growth profiling, strain panel (AID 1159580);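 further: tested at 20 µM; growth read once vehicle control cultures reached saturation at 30 °C; 1 = growth at the plate median or of vehicle wells; lower values mean less growth of the strain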
Conditions: growth OD

Measured: normalized growth

NC(N)=NC(N)=Nc1ccccc1
inactive: S. cerevisiae deletion strains, locus YJR066W, strain TOR1, active compounds read low 0.931 | S. cerevisiae deletion strains, locus YKL009W, strain mrt4, active compounds read low 0.998 | S. cerevisiae deletion strains, locus YKL068W, active compounds read low 0.996 | S. cerevisiae deletion strains, locus YKL085W, strain MDH1 (second series), active compounds read low 1 | S. cerevisiae deletion strains, locus YKL085W, strain MDH1, active compounds read low 1 | S. cerevisiae deletion strains, locus YKL160W, strain elf1, active compounds read low 0.991 | S. cerevisiae deletion strains, locus YKL190W, strain CNB1, active compounds read low 1 | S. cerevisiae deletion strains, locus YKR001C, strain vps1, active compounds read low 0.994 | S. cerevisiae deletion strains, locus YKR026C, strain gcn3, active compounds read low 1 | S. cerevisiae deletion strains, locus YKR091W, strain srl3, active compounds read low 0.994 | S. cerevisiae deletion strains, locus YLL001W, strain dnm1, active compounds read low 0.982 | S. cerevisiae deletion strains, locus YLL026W, active compounds read low 1 | S. cerevisiae deletion strains, locus YLL041C, strain sdh2, active compounds read low 1 | S. cerevisiae deletion strains, locus YLR027C, strain aat2, active compounds read low 1 | S. cerevisiae deletion strains, locus YLR039C, strain RIC1, active compounds read low 1.05 | S. cerevisiae deletion strains, locus YLR058C, strain SHM2, active compounds read low 1.02 | S. cerevisiae deletion strains, locus YLR102C, strain apc9, active compounds read low 0.994 | S. cerevisiae deletion strains, locus YLR113W, strain HOG1, active compounds read low 0.988 | S. cerevisiae deletion strains, locus YLR221C, strain rsa3, active compounds read low 1 | S. cerevisiae deletion strains, locus YLR258W, strain gsy2, active compounds read low 0.988 | S. cerevisiae deletion strains, locus YLR262C, strain YPT6 (second series), active compounds read low 0.985 | S. cerevisiae deletion strains, locus YLR262C, strain YPT6, active compounds read low 1.05 | S. cerevisiae deletion strains, locus YLR268W, strain sec22, active compounds read low 0.997 | S. cerevisiae deletion strains, locus YLR320W, strain mms22, active compounds read low 0.993 | S. cerevisiae deletion strains, locus YLR330W, strain CHS5, active compounds read low 1.01 | S. cerevisiae deletion strains, locus YLR342W, strain FKS1 (second series), active compounds read low 1.02 | S. cerevisiae deletion strains, locus YLR342W, strain FKS1, active compounds read low 1 | S. cerevisiae deletion strains, locus YLR357W, strain rsc2, active compounds read low 0.998 | S. cerevisiae deletion strains, locus YLR370C, strain arc18, active compounds read low 1.01 | S. cerevisiae deletion strains, locus YLR371W, strain rom2, active compounds read low 0.986 | S. cerevisiae deletion strains, locus YLR384C, strain iki3, active compounds read low 0.999 | S. cerevisiae deletion strains, locus YLR418C, strain cdc73, active compounds read low 0.951 | S. cerevisiae deletion strains, locus YML016C, strain PPZ1, active compounds read low 1.02 | S. cerevisiae deletion strains, locus YML032C, strain rad52, active compounds read low 0.991 | S. cerevisiae deletion strains, locus YML120C, strain ndi1, active compounds read low 0.995 | S. cerevisiae deletion strains, locus YML124C, strain tub3, active compounds read low 0.991 | S. cerevisiae deletion strains, locus YMR058W, strain fet3, active compounds read low 1 | S. cerevisiae deletion strains, locus YMR078C, strain ctf18, active compounds read low 0.998 | S. cerevisiae deletion strains, locus YMR125W, strain sto1, active compounds read low 0.982 | S. cerevisiae deletion strains, locus YMR129W, active compounds read low 0.996 | S. cerevisiae deletion strains, locus YMR205C, strain PFK2, active compounds read low 1.01 | S. cerevisiae deletion strains, locus YMR223W, strain ubp8, active compounds read low 0.99 | S. cerevisiae deletion strains, locus YMR231W, strain pep5, active compounds read low 0.994 | S. cerevisiae deletion strains, locus YMR263W, strain SAP30, active compounds read low 0.993 | S. cerevisiae deletion strains, locus YMR307W, strain GAS1, active compounds read low 1.04 and 0.978 | S. cerevisiae deletion strains, locus YNL067W, strain RPL9B, active compounds read low 1.03 | S. cerevisiae deletion strains, locus YNL071W, strain lat1, active compounds read low 1.01 | S. cerevisiae deletion strains, locus YNL128W, strain TEP1, active compounds read low 1.01 and 1.02 | S. cerevisiae deletion strains, locus YNL175C, strain NOP13, active compounds read low 1.02 | S. cerevisiae deletion strains, locus YNL183C, strain NPR1, active compounds read low 0.923 | S. cerevisiae deletion strains, locus YNL197C, strain WHI3, active compounds read low 1.02 | S. cerevisiae deletion strains, locus YNL209W, strain ssb2, active compounds read low 1 | S. cerevisiae deletion strains, locus YNL224C, strain SQS1, active compounds read low 0.998 | S. cerevisiae deletion strains, locus YNL233W, strain BNI4, active compounds read low 1.02 | S. cerevisiae deletion strains, locus YNL248C, strain rpa49, active compounds read low 0.998 | S. cerevisiae deletion strains, locus YNL250W, strain rad50, active compounds read low 0.992 | S. cerevisiae deletion strains, locus YNL271C, strain bni1, active compounds read low 0.994 | S. cerevisiae deletion strains, locus YNL298W, strain CLA4, active compounds read low 0.993 | S. cerevisiae deletion strains, locus YNL307C, strain MCK1, active compounds read low 1 | S. cerevisiae deletion strains, locus YNL322C, strain KRE1 (second series), active compounds read low 1 | S. cerevisiae deletion strains, locus YNL322C, strain KRE1, active compounds read low 1 | S. cerevisiae deletion strains, locus YNR049C, strain mso1, active compounds read low 1.01 | S. cerevisiae deletion strains, locus YNR052C, strain pop2, active compounds read low 0.991 | S. cerevisiae deletion strains, locus YOL006C, strain TOP1, active compounds read low 1.03 | S. cerevisiae deletion strains, locus YOL012C, strain htz1 1.06 | S. cerevisiae deletion strains, locus YOL147C, strain pex11, active compounds read low 0.991 | S. cerevisiae deletion strains, locus YOR001W, strain rrp6, active compounds read low 0.989 | S. cerevisiae deletion strains, locus YOR061W, strain CKA2, active compounds read low 1.01 | S. cerevisiae deletion strains, locus YOR069W, strain VPS5, active compounds read low 1.01 | S. cerevisiae deletion strains, locus YOR070C, strain gyp1, active compounds read low 1 | S. cerevisiae deletion strains, locus YOR080W, strain dia2, active compounds read low 0.98 | S. cerevisiae deletion strains, locus YOR083W, strain WHI5 (second series), active compounds read low 1.02 | S. cerevisiae deletion strains, locus YOR083W, strain WHI5, active compounds read low 0.996 | S. cerevisiae deletion strains, locus YOR106W, strain vam3, active compounds read low 1 | S. cerevisiae deletion strains, locus YOR136W, strain idh2, active compounds read low 0.995 | S. cerevisiae deletion strains, locus YOR144C, strain elg1, active compounds read low 0.994 | S. cerevisiae deletion strains, locus YOR184W, strain ser1, active compounds read low 0.977 | S. cerevisiae deletion strains, locus YOR231W, strain MKK1, active compounds read low 1.01 | S. cerevisiae deletion strains, locus YOR265W, strain rbl2, active compounds read low 1.01 | S. cerevisiae deletion strains, locus YOR270C, strain vph1, active compounds read low 1.06 | S. cerevisiae deletion strains, locus YOR290C, strain snf2, active compounds read low 0.987 | S. cerevisiae deletion strains, locus YOR316C, strain cot1, active compounds read low 0.996 | S. cerevisiae deletion strains, locus YPL051W, strain arl3, active compounds read low 0.996 | S. cerevisiae deletion strains, locus YPL055C, strain LGE1, active compounds read low 0.993 | S. cerevisiae deletion strains, locus YPL078C, strain atp4, active compounds read low 1 | S. cerevisiae deletion strains, locus YPL106C, strain sse1, active compounds read low 0.955 | S. cerevisiae deletion strains, locus YPL240C, strain hsp82, active compounds read low 0.986 | S. cerevisiae deletion strains, locus YPL241C, strain CIN2, active compounds read low 1.01 | S. cerevisiae deletion strains, locus YPL256C, strain CLN2, active compounds read low 0.996 | S. cerevisiae deletion strains, locus YPR119W, strain clb2, active compounds read low 0.991 | S. cerevisiae deletion strains, locus YPR141C, strain kar3, active compounds read low 0.98 | S. cerevisiae deletion strains, locus YPR163C, strain tif3, active compounds read low 0.999 | S. cerevisiae deletion strains, locus YPR167C, strain met16, active compounds read low 0.996 | S. cerevisiae deletion strains, strain wtn01, active compounds read low 1 | S. cerevisiae strains, strain wild type, active compounds read low 1.01
